In experiment [1] the target is D(1A) dopamine receptor (Homo sapiens) (UniProt P21728). Put plainly: HTS Assay for Allosteric Agonists of the Human D1 Dopamine Receptor: Primary Screen for Agonists (AID 488981). Also: 0% is about no effect. Summed up: (§1)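 Calcium flux in an inducible, force-coupled HEK293 Trex D1 line (overnight at 30 C): agonist mode is the 180 s kinetic read after compound; potentiator mode is the following 180 s read after dopamine at EC20.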

For experiment [2] the target is unchanged. Put plainly: HTS Assay for Allosteric Agonists of the Human D1 Dopamine Receptor: Primary Screen for Antagonists (AID 488983).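 Also: calcium flux response to an EC80 dopamine challenge measured with no-wash dye; % is scaled to controls: 0 for no effect and ±100 for the full control effect; nearly all actives have a fitted effect of over 65% in size.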 Summed up:
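Tetracycline-induced HEK293 T-REx D1 line, force-coupled to calcium flux, read with no-wash calcium dye. Compound added after 10 s baseline, read 180 s for agonism, then EC80 dopamine added and read a further 180 s.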

The nature of experiment [3]: Validation screen for small molecules that induce genotoxicity in human embryonic kidney (HEK293T) cells expressing luciferase-tagged ELG1 (AID 493106). Also: 0% is about no effect. A digest of the protocol:
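HEK293T cells expressing luciferase-tagged ELG1, 2,000 cells/well, exposed to compound 16 hr at 37 °C, 5% CO2. Luciferase read after ONE-Glo, 30 min at room temperature; increased signal indicates genetic stress.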

The target of experiment [4] is ATPase family AAA domain-containing protein 5 (Homo sapiens) (UniProt Q96QE3). Put plainly: Validation screen for small molecules that inhibit ELG1-dependent DNA repair in human embryonic kidney (HEK293T) cells expressing luciferase-tagged ELG1 (AID 493107).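 Also: cells co-treated with the DNA-damaging agent 5-fluorouridine alongside compound; series mostly up to about 46 µM; % is scaled to controls: 0 for no effect and ±100 for the full control effect; inhibitors lower the ELG1-luciferase luminescence signal; nearly all actives have a fitted effect of over 70% in size.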 Summed up: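 HEK293T cells expressing luciferase-tagged ELG1, 2,000 per well, treated with 5-fluorouridine plus compound for 16 h at 37 C. ONE-Glo luminescence after 30 min at room temperature reports ELG1 reporter level.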
Sequence of ATPase family AAA domain-containing protein 5 (Homo sapiens) (Q96QE3 whole entry, looked up, the tested form may be a part): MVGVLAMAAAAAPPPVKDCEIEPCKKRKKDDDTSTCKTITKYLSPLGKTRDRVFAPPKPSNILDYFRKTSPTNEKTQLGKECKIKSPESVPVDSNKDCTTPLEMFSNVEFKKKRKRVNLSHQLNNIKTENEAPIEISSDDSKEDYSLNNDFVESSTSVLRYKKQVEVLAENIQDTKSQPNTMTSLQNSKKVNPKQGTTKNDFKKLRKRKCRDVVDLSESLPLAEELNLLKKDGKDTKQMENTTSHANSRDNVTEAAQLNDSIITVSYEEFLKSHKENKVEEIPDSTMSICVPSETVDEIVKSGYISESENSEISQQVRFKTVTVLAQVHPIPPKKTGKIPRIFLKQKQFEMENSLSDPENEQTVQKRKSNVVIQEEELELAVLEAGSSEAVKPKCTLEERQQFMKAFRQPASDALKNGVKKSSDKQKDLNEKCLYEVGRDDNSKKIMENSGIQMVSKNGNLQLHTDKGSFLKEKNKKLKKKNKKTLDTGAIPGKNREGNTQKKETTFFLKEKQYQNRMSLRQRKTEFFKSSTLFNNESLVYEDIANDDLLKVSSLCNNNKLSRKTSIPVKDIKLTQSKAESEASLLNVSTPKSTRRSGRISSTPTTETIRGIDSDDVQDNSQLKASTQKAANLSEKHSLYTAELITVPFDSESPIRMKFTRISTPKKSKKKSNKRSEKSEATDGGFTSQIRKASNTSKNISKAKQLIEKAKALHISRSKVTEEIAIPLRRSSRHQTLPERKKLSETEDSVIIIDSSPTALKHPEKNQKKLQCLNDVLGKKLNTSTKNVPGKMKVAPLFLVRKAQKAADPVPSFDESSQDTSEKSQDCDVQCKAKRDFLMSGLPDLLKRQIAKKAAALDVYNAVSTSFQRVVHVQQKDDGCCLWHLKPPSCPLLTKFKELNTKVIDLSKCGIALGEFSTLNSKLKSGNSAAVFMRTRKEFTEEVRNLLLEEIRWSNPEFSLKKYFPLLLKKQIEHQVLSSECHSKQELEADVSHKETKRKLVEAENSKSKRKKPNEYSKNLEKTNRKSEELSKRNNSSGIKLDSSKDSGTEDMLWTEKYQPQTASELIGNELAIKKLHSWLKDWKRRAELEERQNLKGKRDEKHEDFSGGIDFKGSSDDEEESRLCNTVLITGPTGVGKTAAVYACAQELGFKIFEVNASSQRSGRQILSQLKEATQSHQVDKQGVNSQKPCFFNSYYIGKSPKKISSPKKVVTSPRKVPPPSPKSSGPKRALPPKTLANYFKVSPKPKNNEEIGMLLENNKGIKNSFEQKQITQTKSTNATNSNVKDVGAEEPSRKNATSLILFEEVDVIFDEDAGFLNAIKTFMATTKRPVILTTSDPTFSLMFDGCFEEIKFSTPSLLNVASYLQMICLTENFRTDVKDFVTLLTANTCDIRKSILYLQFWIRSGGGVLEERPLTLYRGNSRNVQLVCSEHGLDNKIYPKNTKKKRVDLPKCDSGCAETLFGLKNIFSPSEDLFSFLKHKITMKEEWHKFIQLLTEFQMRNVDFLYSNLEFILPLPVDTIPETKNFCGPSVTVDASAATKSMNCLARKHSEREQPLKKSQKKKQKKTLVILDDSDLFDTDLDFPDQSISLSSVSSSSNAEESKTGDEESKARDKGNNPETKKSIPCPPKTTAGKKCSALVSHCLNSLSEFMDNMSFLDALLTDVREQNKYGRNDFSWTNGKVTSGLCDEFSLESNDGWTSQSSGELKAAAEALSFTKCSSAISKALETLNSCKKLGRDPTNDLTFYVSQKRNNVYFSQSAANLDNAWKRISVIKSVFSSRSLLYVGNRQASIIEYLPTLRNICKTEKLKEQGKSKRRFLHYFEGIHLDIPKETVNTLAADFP

A short description of experiment [5]: Nrf2 qHTS screen for inhibitors: Validation (AID 493153; active = well fitted inhibition curve with a large enough effect in the main read-out, with a control signal flat, not every such curve was filed as active). The settings on record: viability change: measured here: cytotoxicity max response. Summed up: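 A549 cells carrying ARE-firefly luciferase reporter, 5000 cells/well in 5% FBS OPTI-MEM, treated with compound over a concentration series for 18-24 h at 37 C. Luciferase luminescence gave Nrf2 activity; CellTiter-Fluor fluorescence gave viability.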
(In qHTS, concentration-response curves come from the screen itself.)

Experiment [6] in a line: qHTS for Inhibitors of Cell Surface uPA Generation: Validation Assay (AID 493164). Also: 0% is about no effect. A digest of the protocol:
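RAW 264.7 cells (4000/well) were plated overnight, then exposed for 18 h at 37 C, 5% CO2 to compounds in a 7-point 1:5 titration (2.45 nM–38.3 uM final). Intracellular ATP was read by ATP-Lite luminescence.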

The target of experiment [7] is Peptidyl-prolyl cis-trans isomerase NIMA-interacting 1 (Homo sapiens) (UniProt Q13526). Put plainly: qHTS Validation Assay to Find Inhibitors of Pin1 (AID 504536; active = well fitted inhibition curve with a large enough effect in the polarisation, with a control signal flat, not every such curve was filed as active; the % refers to the polarisation;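 also: 0% = full Pin1 enzyme wells and -100% = no-enzyme wells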). A digest of the protocol:
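Fluorescence polarization competition: compounds (titration) displace HiFluor-488-labeled Pin1-1b peptide from Pin1 (0.3 uM final) in pH 7.5 HEPES buffer with DTT, 10 min at room temperature; %Activity normalized to no-enzyme wells, curves fitted.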

Experiment [8] deals with Phosphoglycerate kinase, glycosomal (Trypanosoma brucei brucei) (UniProt P07378). Put plainly: qHTS Validation Assay to Find Inhibitors of Phosphoglycerate Kinase (AID 504547).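 Also: control wells lack PGK and mark full inhibition.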 A digest of the protocol: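 Inhibition of the enzyme is judged by a Kinase-Glo Plus luminescent signal following a one-hour incubation at room temperature. Because 1,3-BPG is unstable, it is made in situ by GAPDH at 100nM final; no-PGK wells define the baseline.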

Experiment [9] addresses phosphoglycerate mutase (Leishmania major) (UniProt Q4Q090). Put plainly: qHTS Validation Assay to Find Inhibitors of Phosphoglycerate Mutase (AID 504548).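 Also: end-point luminescence from Kinase-GloPlus after the PGAM reaction; series mostly up to about 58 µM; % is scaled to controls: 0 for no effect and ±100 for the full control effect.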 Summed up:
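L. major PGAM (1.25nM final) was added to substrate buffer and pinned compound, incubated 45 minutes at room temperature, then Kinase-GloPlus added; luminescence read after 10 minutes. Buffer: 100 mM TEA pH 7.6, 5 mM MgCl2, 0.01% Tween-20.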

Experiment [10] is described as follows: Inducers of the Endoplasmic Reticulum Stress Response (ERSR) in human glioma: Validation (AID 504836). Also: 0% is about no effect. A digest of the protocol:
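ERSR induction read as luciferase luminescence (Bright-Glo, 10 min at room temperature) in stably transfected human U87-MG glioma cells exposed to compounds for 16 h, using GRP78 as sensor.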

The target in experiment [11] is Ubiquitin carboxyl-terminal hydrolase 1 (Homo sapiens) (UniProt O94782). Put plainly: Inhibitors of USP1/UAF1: Pilot qHTS (AID 504865). Also: nearly all actives have a fitted effect of over 35% in size. Also: potency is read from the fitted curve at half-maximal effect. Summed up: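 Kinetic fluorescence assay: 1nM USP1/UAF1, 15 min compound preincubation, then 150nM Ub-Rho; 480/540 nm.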
Sequence of Ubiquitin carboxyl-terminal hydrolase 1 (Homo sapiens) (O94782 whole entry, looked up): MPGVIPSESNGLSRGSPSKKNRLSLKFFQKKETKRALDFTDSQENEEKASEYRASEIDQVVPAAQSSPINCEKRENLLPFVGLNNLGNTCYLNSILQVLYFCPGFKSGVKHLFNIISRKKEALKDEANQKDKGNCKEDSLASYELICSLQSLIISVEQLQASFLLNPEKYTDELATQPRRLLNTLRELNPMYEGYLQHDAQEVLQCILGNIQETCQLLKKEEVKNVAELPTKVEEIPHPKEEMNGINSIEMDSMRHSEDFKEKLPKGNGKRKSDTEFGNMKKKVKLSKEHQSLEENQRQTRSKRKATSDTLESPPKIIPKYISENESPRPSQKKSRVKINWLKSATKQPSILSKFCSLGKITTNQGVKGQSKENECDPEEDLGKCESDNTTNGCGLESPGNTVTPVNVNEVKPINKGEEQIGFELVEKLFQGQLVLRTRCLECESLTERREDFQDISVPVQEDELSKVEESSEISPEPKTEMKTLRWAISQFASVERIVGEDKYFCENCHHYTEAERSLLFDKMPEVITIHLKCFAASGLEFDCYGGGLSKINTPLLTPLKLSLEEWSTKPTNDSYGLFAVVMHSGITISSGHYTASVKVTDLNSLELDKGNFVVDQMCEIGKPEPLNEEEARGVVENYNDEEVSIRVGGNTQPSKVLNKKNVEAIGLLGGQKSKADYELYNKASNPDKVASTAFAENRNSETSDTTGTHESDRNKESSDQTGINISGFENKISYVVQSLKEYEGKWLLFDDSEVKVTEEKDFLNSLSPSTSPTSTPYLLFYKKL
Experiment [12] is described as follows: qHTS for Inhibitors of ATXN expression: Validation of Cytotoxic Assay (AID 588349). Also: % is scaled to controls: 0 for no effect and ±100 for the full control effect. Summed up: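 HEK293 cells treated with titrated compound for 72 hr at 37 degrees C; viability read as intracellular ATP by CellTiter Glo luminescence.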
Experiment [13] addresses Transient receptor potential cation channel subfamily V member 1 (Homo sapiens) (UniProt Q8NER1). Put plainly: HTS Assay for Compounds that Act as Enhancers of the Vanilloid Receptor 1 (AID 488979). Also: 0% is about no effect. A digest of the protocol: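 Calcium influx kinetics via Fluo-8 (480/520 nm) in TRPV1-expressing cells, 2000/well cultured overnight at 35.5C. Compound-alone read 3 min (agonist phase), followed by EC20 capsaicin challenge for 2 min (enhancer phase).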

In experiment [14] the target is Thyrotropin receptor (Homo sapiens) (UniProt P16473). Put plainly: qHTS Assay for Antagonists of the Thyroid Stimulating Hormone Receptor (AID 488980). Also: series mostly up to about 58 µM; 0% is about no effect. A digest of the protocol: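 Cells expressing human TSHR (HEK293) are dispensed in HBSS/HEPES containing 70 uM RO 20-1724, compound is added, then TSH at EC80 (4 nM final). Antibody in lysis buffer follows, 30 minutes at room temperature before HTRF detection.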
Sequence of Thyrotropin receptor (Homo sapiens) (P16473 whole entry, looked up): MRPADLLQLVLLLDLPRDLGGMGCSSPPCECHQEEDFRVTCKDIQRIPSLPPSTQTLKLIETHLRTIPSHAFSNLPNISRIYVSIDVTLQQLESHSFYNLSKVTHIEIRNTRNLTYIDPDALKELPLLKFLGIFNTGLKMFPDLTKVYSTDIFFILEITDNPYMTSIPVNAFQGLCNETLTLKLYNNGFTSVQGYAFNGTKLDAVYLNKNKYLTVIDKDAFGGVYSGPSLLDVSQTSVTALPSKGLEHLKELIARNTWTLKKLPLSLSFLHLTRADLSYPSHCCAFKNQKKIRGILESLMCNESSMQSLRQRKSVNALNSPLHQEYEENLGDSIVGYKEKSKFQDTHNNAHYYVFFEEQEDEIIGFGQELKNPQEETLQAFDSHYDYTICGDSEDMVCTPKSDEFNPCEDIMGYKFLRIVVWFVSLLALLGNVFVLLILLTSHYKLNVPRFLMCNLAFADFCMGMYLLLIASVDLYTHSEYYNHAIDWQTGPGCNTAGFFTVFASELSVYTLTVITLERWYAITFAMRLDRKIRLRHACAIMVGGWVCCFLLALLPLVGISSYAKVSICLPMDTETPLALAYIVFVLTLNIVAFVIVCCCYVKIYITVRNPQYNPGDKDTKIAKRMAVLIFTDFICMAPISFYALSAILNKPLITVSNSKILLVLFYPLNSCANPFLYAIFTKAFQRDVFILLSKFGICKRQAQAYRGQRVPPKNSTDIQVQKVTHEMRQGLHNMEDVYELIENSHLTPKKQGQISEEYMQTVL

Experiment [15] addresses Thyrotropin-releasing hormone receptor (Homo sapiens) (UniProt P34981). Put plainly: qHTS for Small Molecule Agonists and Allosteric Enhancers of Human TRH Receptor: Validation Screen for Agonists (AID 493127;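 active = calcium activation more than 3 SD above the typical response in the agonist read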; also: 0% is about no effect). The settings on record: TRH receptor agonist cell assay; at 2 µM; stronger effect = higher value. Summed up: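 TRHR cells loaded with fluo-8 calcium dye; FDSS kinetic fluorescence (Ex 480/Em 530) read at 1 s/cycle after 23 nL compound addition. Agonist-mode calcium response recorded before the 10 nM TRH (EC20) addition.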

In experiment [16] the target is Galactokinase (Homo sapiens) (UniProt P51570). Put plainly: qHTS Validation Assay for Inhibitors of Human Galactokinase (GALK) (AID 493189). Also: 0% is about no effect. Summed up:
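Compounds were pin-transferred into ATP buffer, then GALK-galactose mix was added (final 5 nM enzyme, 100 uM galactose, 35 uM ATP). After 1 h at room temperature, remaining ATP was measured luminescently.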

Experiment [17] can be described thus: Validation screen for small molecules that induce DNA re-replication in SW480 colon adenocarcinoma cells (AID 504364). Also: 0% is about no effect. Summed up:
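SW480 cells (250/well) exposed 48 h at 37 C, 5% CO2, then Hoechst-stained 40 min. Nuclear DNA content imaged by fluorescence scanning (405 nm excitation, 500-530 nm emission); re-replication scored as increased nuclei with elevated intensity.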

Experiment [18] has as its target ATP-dependent 6-phosphofructokinase (Trypanosoma brucei brucei) (UniProt O15648). Put plainly: qHTS Assay to Find Inhibitors of T. brucei phosphofructokinase: hit validation (AID 492961). Also: potency is read from the fitted curve at half-maximal effect. A digest of the protocol:
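Measures ADP output of PFK (1.25 nM) at 0.1 mM ATP, 0.5 mM F6P, pH 8.0 TEA buffer with 5 mM MgCl2. No-enzyme wells define full inhibition; uninhibited enzyme wells define zero.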

Experiment [19] deals with Tyrosyl-DNA phosphodiesterase 1 (Homo sapiens) (UniProt Q9NUW8). Put plainly: Confirmation Assay for Inhibitors of Tyrosyl-DNA Phosphodiesterase (TDP1) (AID 489007). Also: potency is read from the fitted curve at half-maximal effect; nearly all actives have a fitted effect of over 40% in size. The conditions noted are these: recombinant human TDP1 enzymatic activity, dose-response. Summed up:
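Recombinant human Tdp1 (1 nM final), expressed in E. coli, preincubated 15 min with compound. Then 15 nM 5'-biotin/3'-phosphotyrosine-FITC DNA substrate added for 5 min at room temperature. AlphaScreen beads (10 ug/ml) added for 10 min; cleavage gives signal loss.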

In experiment [20] the target is D(1A) dopamine receptor (Homo sapiens) (UniProt P21728). Put plainly: HTS Assay for Allosteric Agonists of the Human D1 Dopamine Receptor: Primary Screen for Potentiators (AID 488982). Also: 0% is about no effect. A digest of the protocol:
as §1

Ten compounds from PubChem BioAssay (NCATS) can be followed below.

Results filed as inconclusive are left out. The source made the active and inactive calls. Unless noted, calls follow the shape of the dose curve; as a rule, active = well fitted curve in the direction sought with a large enough effect; inconclusive = small, poorly fitted or top-dose-only effect, or another doubt; inactive = no such curve, though single readings can be large; an effect the other way counts as inactive or inconclusive.

Sequence of D(1A) dopamine receptor (Homo sapiens) (P21728 whole entry, looked up): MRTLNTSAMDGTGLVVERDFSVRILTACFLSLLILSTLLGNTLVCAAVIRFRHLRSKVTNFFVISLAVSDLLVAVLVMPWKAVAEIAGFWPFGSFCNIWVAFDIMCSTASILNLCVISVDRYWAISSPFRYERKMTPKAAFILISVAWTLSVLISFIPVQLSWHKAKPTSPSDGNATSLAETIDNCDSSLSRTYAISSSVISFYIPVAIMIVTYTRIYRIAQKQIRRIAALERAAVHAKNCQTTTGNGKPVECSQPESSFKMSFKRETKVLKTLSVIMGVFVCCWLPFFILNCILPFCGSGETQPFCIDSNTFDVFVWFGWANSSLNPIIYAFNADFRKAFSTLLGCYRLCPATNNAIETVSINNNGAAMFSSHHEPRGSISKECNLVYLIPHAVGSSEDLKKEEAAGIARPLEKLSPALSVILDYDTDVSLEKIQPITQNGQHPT
Sequence of ATP-dependent 6-phosphofructokinase (Trypanosoma brucei brucei) (O15648 whole entry, looked up): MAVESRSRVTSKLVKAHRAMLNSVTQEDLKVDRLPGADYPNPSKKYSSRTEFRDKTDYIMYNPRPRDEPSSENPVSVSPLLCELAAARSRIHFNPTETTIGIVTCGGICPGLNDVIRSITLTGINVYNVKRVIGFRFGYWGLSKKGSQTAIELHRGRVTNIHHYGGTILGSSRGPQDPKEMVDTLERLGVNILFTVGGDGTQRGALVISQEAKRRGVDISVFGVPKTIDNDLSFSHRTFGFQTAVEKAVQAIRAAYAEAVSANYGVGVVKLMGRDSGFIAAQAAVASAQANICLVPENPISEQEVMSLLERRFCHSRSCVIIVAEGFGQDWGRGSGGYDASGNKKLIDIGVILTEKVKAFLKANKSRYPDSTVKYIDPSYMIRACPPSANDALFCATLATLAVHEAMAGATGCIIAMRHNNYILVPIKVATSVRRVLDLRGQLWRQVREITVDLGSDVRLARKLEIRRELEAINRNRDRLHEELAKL
Sequence of Thyrotropin-releasing hormone receptor (Homo sapiens) (P34981 whole entry, looked up): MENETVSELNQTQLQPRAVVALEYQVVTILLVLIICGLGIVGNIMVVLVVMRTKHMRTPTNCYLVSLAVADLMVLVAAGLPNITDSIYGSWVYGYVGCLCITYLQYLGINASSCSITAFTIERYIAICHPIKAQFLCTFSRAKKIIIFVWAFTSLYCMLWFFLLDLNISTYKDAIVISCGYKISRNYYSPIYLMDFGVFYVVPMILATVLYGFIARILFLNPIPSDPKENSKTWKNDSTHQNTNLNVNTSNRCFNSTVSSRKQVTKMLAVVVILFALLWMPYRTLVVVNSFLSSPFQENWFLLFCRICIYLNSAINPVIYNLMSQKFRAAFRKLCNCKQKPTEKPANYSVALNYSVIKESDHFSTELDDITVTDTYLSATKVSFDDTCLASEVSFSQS
Sequence of Peptidyl-prolyl cis-trans isomerase NIMA-interacting 1 (Homo sapiens) (Q13526 whole entry, looked up): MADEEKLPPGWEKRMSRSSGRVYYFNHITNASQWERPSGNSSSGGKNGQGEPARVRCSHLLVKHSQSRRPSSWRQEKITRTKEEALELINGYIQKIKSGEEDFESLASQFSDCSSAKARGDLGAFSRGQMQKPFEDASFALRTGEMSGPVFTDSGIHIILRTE

With `COC(=O)[C@@H](N)CCCN=C(N)N[N+](=O)[O-]`, the Potency entry in experiment [1], in experiment [2], in [4], in experiment [10] and in [11] was “inactive” throughout. The compound was classed as inactive in [3], in experiment [5], in experiment [6], in [7], in experiment [8] and in [9]. Moreover, the result in experiment [12] was inactive. For the same compound, in experiment [5], the viability change was -8.47%.

On to `CCCCc1ccc(C(=O)O)nc1`, for which the result in experiment [13], in [14], in [3], in experiment [6], in experiment [16] and in [17] was inactive. For the same compound, the call in [7], in experiment [8], in experiment [9] and in experiment [12] was inactive. The Potency entry in [1], in experiment [2], in experiment [4] and in experiment [11] was “inactive” in each case. Also, in experiment [15], the activation is 1.25% (inactive).

For `C[C@@H](N)Cc1cnc[nH]1`, the result in [13], in experiment [14], in [3], in experiment [6], in experiment [16] and in experiment [17] was inactive. Further, the compound was called inactive in [7], in [8], in [9] and in [12]. For the same compound, the Potency entry in [1], in experiment [2], in [4] and in experiment [11] was “inactive” throughout. The activation in experiment [15] was 1.12% (inactive).

On to `CC[C@@H]1C(=O)OC[C@@H]1Cc1cncn1C`, for which the result in [13], in experiment [14], in experiment [16] and in [17] was inactive.

Regarding `CC(C)NC(C)Cc1ccc(I)cc1` (stereo not given), the compound was classed as inactive in [14], in experiment [3], in experiment [5], in experiment [6], in experiment [16] and in [17]. The call in experiment [7], in experiment [8], in experiment [9] and in experiment [12] was inactive. The Potency entry in experiment [1], in experiment [2], in [18], in experiment [4], in experiment [10] and in [11] was “inactive” each time. Further, in [15], the activation was 2.38% (inactive). Moreover, in experiment [5], the viability change is 2.82%.

In the case of `COc1ccc2c(c[n+](C)c3c4cc5c(cc4ccc23)OCO5)c1OC`, the outcome in experiment [13], in experiment [14], in [3], in [6], in [16] and in [7] was inactive. The result in experiment [8] was inactive. Moreover, the Potency result in [1], in experiment [2], in experiment [4] and in experiment [11] was “inactive” throughout. In addition, the activation in experiment [15] was 0.625% (inactive).

`CC(=O)[O][Hg][c]1ccccc1`: the Potency in experiment [19] was 10 µM (active); in [18], 7.94 µM (active); in experiment [11], 50.1 µM (active).

On to `CC[N+]1(CCOC(=O)C(O)(c2ccccc2)c2ccccc2)CCCCC1`, for which, in experiment [18], the Potency result is “inactive”.

`NCCc1c[nH]c2ccccc12`: the result in experiment [13], in [14], in experiment [3], in [5], in [6] and in experiment [16] was inactive. Besides, the outcome in experiment [17], in experiment [7], in [8], in experiment [9] and in experiment [12] was inactive. For the same compound, the Potency result in experiment [1], in [2] and in [11] was “inactive” each time. Besides, the activation in [15] was -0.438% (inactive). In [5], the viability change is -0.0651%.

For `S=C(NC1CCCCC1)N1CCC(c2cnc[nH]2)CC1`, the outcome in experiment [14], in [20], in experiment [3], in [5], in experiment [6] and in experiment [16] was inactive. Further, the outcome in experiment [17], in experiment [7], in [8], in [9] and in [12] was inactive. Further, the Potency entry in [1], in experiment [2], in experiment [4], in [10] and in experiment [11] was “inactive” each time. Also, the activation in experiment [15] was 0.5% (inactive). The viability change in experiment [5] is -5.13%.
